Drawing on ChEMBL document CHEMBL4513216, “Probing the Open Global Health Chemical Diversity Library for Multistage-Active Starting Points for Next-Generation Antimalarials” (ACS Infect Dis, 2020), this text covers INHIBITION for 53 compounds.

Among all 65,000 compounds or so, about 2,100 (3.2%) showed an effect of 50% or more. The median lay at about -52%. The full list was thinned out, with strong results kept by preference.

This assay concerns Plasmodium falciparum. The assay is described as follows: Screen against P. falciparum Asexual Blood Stage (ABS), at 5uM. The conditions noted are these: tested at 5 uM. The format is functional, Dd2.
Consider `O=C(O)c1cccnc1CN1CCCC1CCc1ccccc1` (stereo not drawn), for which the INHIBITION is given as -78%. `Cc1nc(C)n(CC2CCCN2CC(=O)Nc2c(C)n[nH]c2C)n1` (stereo not drawn): the INHIBITION was 35%.

Turning to `Cc1ccccc1N1CCN(c2nc(N(C)C)nc3c2CCNC3)CC1`, the INHIBITION amounted to 39.1%. Consider `COCC(=O)N1CCC2(CCN(Cc3ccccn3)CC2)CC1`, for which the INHIBITION is -158%.

On to `CCC1=N[C@@]2(CC[C@@H]3CN(Cc4ccc(F)cc4)C[C@@H]32)C(=O)N1C`, for which the INHIBITION is 40.2%. The value for `c1cnc(N2CCOC3(CCN(CC4CCOC4)CC3)C2)nc1` (stereo not drawn) was -13%. The value for `CC(C)CC(=O)N1CCC2(CC1)COCCN2Cc1ccc(F)cc1` was -3.2%.

As to `Fc1ccc(CN2CCCC2Cn2cccn2)c2ncccc12` (stereo not drawn), the INHIBITION was found to be 59.1%.

Consider `CCCN(C(=O)c1ccncc1)c1nc2c(s1)CCc1c-2cnn1C`, for which the INHIBITION is on record as 55.6%. The value for `CCSc1cncc(NCc2ccc(N3CCNC(=O)C3)cc2)n1` was 38.9%; that for `COCC(=O)N1C[C@@H](CN2CCCN(C)CC2)[C@@H](CO)C1` was -37.6%. The value for `COc1cccc(CN2C[C@@H]3COC[C@]3(COc3cccnc3)C2)c1` was 16.9%; that for `CC(=O)N1CCN(C(=O)Nc2ccccc2)CC2(CC(=O)N(C)C2)C1` (stereo not drawn) was 13.6%; that for `O[C@@H]1CN(c2noc(C3CC3)n2)CC[C@H]1c1ccc2ccccc2c1` was -24.7%. For `COc1ccc(OC)c(-n2nnnc2SCC2CCCN(C)C2)c1` (stereo not drawn), the INHIBITION was 42.8%.

In the case of `COc1cccc2c1OCC(C(=O)NCc1ncc3c(n1)CCC3)C2` (stereo not drawn), the INHIBITION was -33%. The value for `COCC(=O)NC(c1ccc(Cl)cc1)C(F)(F)F` (stereo not drawn) was 7.67%.

Take `Cc1cc(N2CCCN(Cc3ccc(C)o3)CC2)ccn1`: the INHIBITION was 35.2%. The value for `COC(=O)NCC(=O)NC(c1ccc(Cl)cc1)C(F)(F)F` (stereo not drawn) was 38%; that for `CCN(Cc1noc(CC(C)C)n1)Cc1cc2ccc(F)cc2[nH]c1=O` was -109%; that for `CCN(Cc1cc(Cl)ccc1OC)Cc1nccn1C` was 67.2%. Consider `Cc1ccc(C(C(=O)NCCN2CCCCCC2)N(C)C)cc1` (stereo not drawn), for which the INHIBITION came to 58.5%. Consider `CCc1cc(N2C[C@H](C3CC3)[C@@H](N)C2)nc(N2CCOCC2)n1`, for which the INHIBITION is -73.7%. The value for `CCc1nc(CN2CCCC(N(C)CCc3cccs3)C2)no1` (stereo not drawn) was 12.3%. The value for `O=C(NCCN1CCCC1)C1(c2ccc(Cl)cc2)CCOCC1` was 63.7%; that for `Cc1cccc(Nc2cc(C)nc(C3CCN(C(C)C)C3)n2)n1` (stereo not drawn) was -36.6%; that for `Cn1cc(Cl)cc1C(=O)N1CCCN(Cc2cccs2)CC1` was -60.9%.

Turning to `CC1(c2ccccc2)CCCN(Cc2nnc(-c3cccnc3)o2)C1` (stereo not drawn), the INHIBITION is given as -119%. The value for `COc1ccc(-n2ncc3c2NC(=O)CSC3CC(C)C)cc1` (stereo not drawn) was -124%. Consider `CNS(=O)(=O)c1cccc(C(C)NCc2ccsc2)c1` (stereo not drawn), for which the INHIBITION was found to be 67.2%.

As to `Cc1ccc(-c2cc(CNc3ncnc4c3CCNCC4)no2)cc1`, the INHIBITION was 63.5%. `Cc1c[nH]c(C2COCCN2C(=O)c2n[nH]c(=O)c3ccccc23)n1` (stereo not drawn): the INHIBITION is on record as -96.3%.

With `CNC(=O)CN1CCCC12CCN(C(=O)c1ccoc1)CC2`, the INHIBITION is 53.1%.

For `COc1c(CNC2CCCOc3ccc(F)cc32)c(C)nn1C` (stereo not drawn), the INHIBITION is on record as 29%.

Consider `O=C(c1ccc[nH]1)N1C[C@H](OCc2ccccn2)[C@H]2COC[C@H]21`, for which the INHIBITION is -89.2%. The value for `CCc1cnc(N)nc1NCCn1cc(Cl)cn1` was 55.4%.

On to `Cc1ccc(NC2CCN(C(=O)COCC3CC3)CC2)nn1`, for which the INHIBITION is -61.2%. Regarding `CSCc1noc(CNS(=O)(=O)c2cccc(C(=O)NC3CC3)c2)n1`, the INHIBITION was -45.3%. The value for `CN(C)C(=O)[C@@]12CCO[C@@H]1CCN(Cc1ccc3c(c1)OCO3)C2` was -52.2%; that for `CC(=O)N1[C@H](CN(C)C)C[C@@H]2CN(C(=O)c3ccsc3)CC[C@@H]21` was -108%; that for `CN1CCOC(CNC(=O)C2(c3cccc(C(F)(F)F)c3)CCCC2)C1` (stereo not drawn) was 55.9%. With `CC(=O)c1cc(Br)cc(F)c1OCC(=O)NC(C)C`, the INHIBITION was -96.4%. The value for `CC1CCN(CCCNS(=O)(=O)c2cc(F)cc(F)c2)CC1` was 63.3%; that for `CCS(=O)(=O)N[C@H]1CN(Cc2noc(COC)n2)C[C@@H]1C1CC1` was -96.2%. On to `Cc1nc[nH]c1-c1nccn1CCN1CCOC1=O`, for which the INHIBITION is given as -38.9%. The value for `O=c1n(CCNc2cccc3ccccc23)nc2ccccn12` was -149%; that for `Cc1ccc(CN2CC[C@H]3OCC[C@@H](C(=O)N4CCCCO4)[C@@H]3C2)o1` was -9.16%; that for `N#Cc1cnc(NCCCN2C(=O)COc3ccccc32)c(Cl)c1` was -73.7%. As for `COc1cccc(N2CCN(Cc3nccn3C(C)C)CC2=O)c1`, the INHIBITION is -72.4%. The value for `CN(C)Cc1cnc(C2CCN(C(=O)c3ccc(F)cc3)C2)[nH]1` (stereo not drawn) was -144%. As for `CCOC(=O)N1CC(=O)N(Cc2ccc(OC)cc2)CC(O)C1` (stereo not drawn), the INHIBITION is listed as -109%. The value for `COc1cc(NC(=O)N2CCCC2c2nncn2C)ccc1Br` (stereo not drawn) was -53.7%; that for `CCNC(=O)[C@@H]1C[C@H](N)CN1c1cc(CC)nc(N(C)C)n1` was -67.6%.
